Z-score data for 36 molecules are collected here from PubChem BioAssay.

Molecules are shown by their SMILES.

A short description of this experiment: compound effects on lung adenocarcinoma cell viability – A549, calcein-AM fluorescence, 48 h, basal, profiling panel (AID 1162). Note: test concentration not given here. The conditions noted are these: higher = more signal.
Consider `COC(=O)[C@H](C)NC(=O)CCC1CC(OC(=O)NCc2cccc3ccccc23)CC2(CCCC(COC(=O)NCc3ccccc3)O2)O1` (stereo partly specified), for which the z-score was 0.217.

For `O=C1CCCC=C1C(O)C1CCCCC1` (stereo unspecified), the z-score was -0.586.

`COc1ccc(COC(=O)NN=C2C[C@@H](O)[C@@H](O)[C@@H]3[C@@H]4C(=O)N(Cc5ccccc5)C(=O)[C@@H]4CC[C@@H]23)cc1`: the z-score was -0.178.

On to `CO[C@H]1COC(=O)CC=C[C@H](C)[C@H](OC)COC(=O)[C@@H](C)NC(=O)CC=C[C@@H]1C`, for which the z-score was -0.42.

With `CC(C)CON=C1[C@H]2CCn3c(=O)n(C)c(=O)n3[C@H]2[C@H](O)[C@@H]2O[C@H]12`, the z-score was 0.543.

Regarding `CCOC(=O)CCN1C(=O)[C@H]2[C@H]3[C@H](O)[C@H](O)CC(=NOCC=C(C)CCC=C(C)C)[C@@H]3CC[C@H]2C1=O`, the z-score was -0.0606.

In the case of `CC[C@@H](c1ccccc1)n1c(=O)n2n(c1=O)[C@H]1[C@H](O)[C@@H]3O[C@@H]3C(=NOCc3ccccc3)[C@H]1CC2`, the z-score was -2.83.

On to `CC(CCN1CCCc2nc(C)c(C)cc21)=NO[C@@H](C)c1cn([C@H](CO)Cc2ccccc2)nn1`, for which the z-score was 1.11.

Turning to `COC(=O)[C@H](C)NC(=O)CCC1CC(OC(=O)NCCc2ccc(F)cc2)CC2(CCCC(COC(=O)NCC3CCCCC3)O2)O1` (stereo partly specified), the z-score is -0.111.

For the molecule `CCOC(=O)[C@H](Cc1ccccc1)NC(=O)CCC1CC(OC(=O)NCc2ccc3c(c2)OCO3)CC2(CCCC(COC(=O)NCCCN3CCCC3=O)O2)O1` (stereo partly specified), the z-score was 0.0325.

With `CC(CCC(=O)OC[C@H]1O[C@H](C#Cc2ccccc2)C=C[C@@H]1Oc1ccc(C)cc1)=NOC[C@@H](C)[C@H](OCc1ccccc1)C(C)C`, the z-score was -0.284.

Regarding `CCN1C(=O)[C@H]2[C@H]3[C@H](O)[C@H](O)CC(=NOC[C@@H](O)[C@H]4O[C@@H]5OC(C)(C)O[C@@H]5[C@H]4O)[C@@H]3CC[C@H]2C1=O`, the z-score is 0.725.

With `CC(C)CON=C1C[C@@H](O)[C@@H](O)[C@@H]2[C@@H]3C(=O)N(Cc4ccc5c(c4)OCO5)C(=O)[C@@H]3CC[C@@H]12`, the z-score was 0.606.

With `C=CC[C@@H]1C=C[C@H](ON=C2C[C@@H](O)[C@@H](O)[C@@H]3[C@@H]4C(=O)N(CC)C(=O)[C@@H]4CC[C@@H]23)[C@@H](CO)O1`, the z-score was -0.98.

Regarding `CO[C@H]1COC(=O)CCC[C@H](C)[C@H](OC)COC(=O)CC=C[C@@H]1C`, the z-score was 1.11.

As to `COc1ccc2c(c1)O[C@@H](c1cccc(C(F)(F)F)c1)[C@H](O)C2=O`, the z-score was 0.759.

On to `CC(CCN1CCCc2nc(C)c(C)cc21)=NOC[C@@H](O)COCc1ccco1`, for which the z-score is 0.604.

On to `CCN1C(=O)[C@H]2[C@H]3[C@H](O)[C@H](O)CC(=NO[C@@H]4O[C@H](CO)[C@@H](O)[C@H](O)[C@H]4O)[C@H]3CC[C@H]2C1=O`, for which the z-score was 0.212.

For `CCOC(=O)[C@H](CC(C)C)NC(=O)CCC1CC(OC(=O)NCc2ccc3c(c2)OCO3)CC2(CCCC(COC(=O)NCCOc3ccccc3)O2)O1` (stereo partly specified), the z-score is -0.253.

Regarding `O=C1C2=CC[C@H]3C(=O)N(c4ccc(F)cc4F)C(=O)[C@H]3[C@H]2[C@H](O)[C@@H]2O[C@H]12`, the z-score is -0.463.

Take `CC(=O)OC[C@H]1O[C@H](C#CCCc2ccccc2)C=C[C@@H]1OC(C)=O`: the z-score is 0.233.

Regarding `CC(C)=NOC(C)CN1CCCc2nc(C)c(C)cc21` (stereo unspecified), the z-score was 0.755.

Take `COC(=O)[C@H](C)NC(=O)CCC1CC(OC(=O)NCc2cccc3ccccc23)CC2(CCCC(COC(=O)NCCOc3ccccc3)O2)O1` (stereo partly specified): the z-score is -0.13.

Turning to `C[C@@H]1CC[C@@H](C(=O)O)N[C@H]1c1cccc(N2CCOCC2)c1`, the z-score was 1.03.

Turning to `COC(=O)[C@@H]1CC[C@H](C)[C@@H](c2ccc(Br)cc2)N1C[C@H](O)CN=[N+]=[N-]`, the z-score was 0.128.

Consider `CCOC(=O)[C@H](Cc1ccccc1)NC(=O)CCC1CC(OC(=O)NCCc2ccc(F)cc2)CC2(CCCC(COC(=O)NCc3cccc(C(F)(F)F)c3)O2)O1` (stereo partly specified), for which the z-score is -0.754.

With `COc1cccc([C@H]2Oc3ccc(OC)cc3C(=NOCC[C@@H]3C=C[C@H](OC(C)=O)[C@@H](COC(C)=O)O3)[C@@H]2O)c1`, the z-score was -0.34.

For the molecule `CC(=O)OC[C@H]1O[C@H](CC=NO[C@@H](C)c2cc(-c3c(C)cc(C)cc3C)no2)C=C[C@@H]1OC(C)=O`, the z-score was -0.937.

With `CCOC(=O)NN=C1C[C@@H](O)[C@@H](O)[C@@H]2[C@@H]3C(=O)N(c4ccc(F)cc4F)C(=O)[C@@H]3CC[C@H]12`, the z-score is -0.999.

Consider `O=C1[C@H]2[C@H]3[C@H](O)[C@H](O)CC(=NO[C@@H]4O[C@H](CO)[C@@H](O)[C@H](O)[C@H]4O)[C@H]3CC[C@H]2C(=O)N1C[C@@H]1CCCO1`, for which the z-score was 0.676.

Regarding `CCOC(=O)[C@H](Cc1ccccc1)NC(=O)CCC1CC(OC(=O)NCCc2ccc(F)cc2)CC2(CCCC(COC(=O)NCCC(C)C)O2)O1` (stereo partly specified), the z-score is 1.28.

In the case of `CO[C@H]1COC(=O)[C@H](C)COC(=O)[C@@H](OCc2ccccc2)C=C[C@@H]1C`, the z-score was 0.644.

As for `O=C1[C@H]2[C@H]3[C@H](O)[C@H](O)CC(=NOC[C@@H](O)COCc4ccco4)[C@@H]3CC[C@H]2C(=O)N1Cc1ccccc1`, the z-score was -0.355.

Regarding `CC(C)=CCCC(C)=CCON=C1C[C@@H](O)[C@@H](O)[C@@H]2[C@@H]3C(=O)N(Cc4ccc5c(c4)OCO5)C(=O)[C@@H]3CC[C@H]12`, the z-score is -0.0007.

Consider `COC(=O)[C@H](C)NC(=O)CC=C[C@@H](C)[C@@H]1C=C[C@H](O)[C@@H](CO)O1`, for which the z-score is -0.244.

Consider `COc1ccc(COC(=O)NN=C2C[C@@H](O)[C@@H](O)[C@@H]3[C@@H]4C(=O)N(C[C@@H]5CCCO5)C(=O)[C@@H]4CC[C@@H]23)cc1`, for which the z-score is 0.795.
